About 2,900 (47%) of roughly 6,200 compounds were called active. Rule as the data show it: active = inhibition above about 50%; inactive = the rest. The set was probably picked from earlier hits. This is one part of the list.
Assay: Mycobacterium tuberculosis growth inhibition, primary screen (AID 1259343)
Conditions: inhibition: at 10 µM, stronger effect = higher value; outcome: 10 uM
With `CC(C)(C)CC(C)(C)NC(=O)c1ccc(C#N)cc1` the inhibition was -11.6% (inactive).
For `CC1(C)C2CCC1(C)C(Nc1ncnc3sccc13)C2` (configuration not stated), the inhibition was 41.4% (inactive).
With `O=C1c2cccc3cccc(c23)N1S(=O)(=O)c1ccc(Cl)cc1` the inhibition was -5.06% (inactive).
In the case of `Cc1[nH]c2ccccc2c1N=Nc1ccc2c(c1)OCO2`, the inhibition is reported as 89.7% (active).
With `O=C(Nc1ccc(-n2cccn2)nc1)C1CC(c2cccc(F)c2)=NO1` (configuration not stated) the inhibition was 14.1% (inactive).
In the case of `CN(Cc1nc2c(s1)CCCC2)C(=O)Cc1ccccc1O`, the inhibition is reported as 82.4% (active).
For `Cc1cc(=O)[nH]c(-n2nc(C)cc2NC(=O)c2snnc2C)n1`, the inhibition was 99.6% (active).
With `CCOc1cc2c(cc1CNc1ccc(C#N)cn1)OC(C)C2` (configuration not stated) the inhibition was 19.6% (inactive).
For `CC(C)COC(=O)Nc1ccc2nc(N3CCOCC3)sc2c1`, the inhibition was 27.4% (inactive).
In the case of `CCc1cc(=O)[nH]c(-n2nc(C)cc2NC(=O)c2cccc(OC)c2OC)n1`, the inhibition is reported as 102% (active).
With `COc1ccc(C(=O)Nc2cnn(C(C)(C)C)c2)c(O)c1` the inhibition was -6.01% (inactive).
In the case of `C(#Cc1ccccc1)CN1CCN(C/C=C/c2ccccc2)CC1`, the inhibition is reported as 80.2% (active).
With `CCc1cc(=O)[nH]c(-n2nc(C)cc2NC(=O)C2CC2)n1` the inhibition was 101% (active).
For `Cc1ccc(CNc2ncnc3[nH]ncc23)o1`, the inhibition was 99.6% (active).
For `O=C(O)C1CCN(c2ncnc3cc(-c4ccc(F)cc4)sc23)CC1`, the inhibition was 14.5% (inactive).
In the case of `Cc1ccc(CCC2CCN(C(C)C(=O)Nc3ccc(S(N)(=O)=O)cc3)CC2)cc1` (configuration not stated), the inhibition is reported as 3.86% (inactive).
With `COc1ccc(-c2nc(Nc3ccc(Cl)nc3)sc2C)cc1` the inhibition was 25.9% (inactive).
In the case of `COc1ccc(-c2cc(C(=O)NC3CC3)c(C)n2-c2cccc(OC)c2)cc1`, the inhibition is reported as -5.91% (inactive).
With `COC(=O)c1ccc(CN(Cc2sccc2C)C2CC2)o1` the inhibition was 98.5% (active).
With `CCOC(=O)c1nn(-c2cccc(C)c2)c(=O)c2c(N)scc12` the inhibition was 89.5% (active).
In the case of `CC(SC1CCCC1)C(=O)N1CCCC1` (configuration not stated), the inhibition is reported as 52.1% (active).
With `COc1ccc(C(C)O)cc1CSc1nc2ccccc2s1` (configuration not stated) the inhibition was 40.5% (inactive).
With `CCCc1nc2oc3ccccc3c(=O)c2c(=O)n1-c1ccc(C)cc1` the inhibition was -28% (inactive).
In the case of `CCCCN(C)C1=CC2=CC(=C(C#N)C#N)CCC2CC1` (configuration not stated), the inhibition is reported as 45.5% (inactive).
With `CC(C)c1ccc(Nc2cc3c(cn2)cc(-c2cccnc2)n3C)cc1` the inhibition was 47.9% (inactive).
For `c1ccc(OCCCCn2nnc3ccccc32)cc1`, the inhibition was 21.5% (inactive).
For `O=S(=O)(Nc1ccc(Br)cc1F)c1ccc(Cl)c(C(F)(F)F)c1`, the inhibition was 88.3% (active).
In the case of `OCc1cc(-c2cc3ccccc3o2)on1`, the inhibition is reported as 8.03% (inactive).
With `O=C(Cc1ccc(-c2ccccc2)cc1)NCC(c1ccsc1)N1CCCC1` (configuration not stated) the inhibition was 37.7% (inactive).
In the case of `CCC(=O)c1ccc(-c2ccc(Br)cc2F)cc1`, the inhibition is reported as 29% (inactive).
With `Oc1c(N=Nc2ccccc2)cc2c3c1CCCN3CCC2` the inhibition was 16.8% (inactive).
For `Cc1cc(Oc2ccc(C(=O)O)cn2)ccc1C(C)C`, the inhibition was 59.3% (active).
For `CCN(c1ccc(C(=O)Nc2ccncc2)cc1)C(C)C`, the inhibition was 8.43% (inactive).
In the case of `Cc1ccccc1Cn1nc(-c2ccc3c(c2)OCO3)ccc1=O`, the inhibition is reported as 91.3% (active).
For `Cc1cc(NC(=O)c2ccc(CN3C(=O)CC4(CCCC4)C3=O)cc2)ccc1Cl`, the inhibition was -6.77% (inactive).
In the case of `O=C(Nc1ccccn1)C1CCN(c2cccc(C(F)(F)F)n2)CC1`, the inhibition is reported as 92.4% (active).
With `COc1ccc2oc(=Nc3cccc(C#N)c3)c(-c3nc4ccccc4[nH]3)cc2c1` the inhibition was -9.36% (inactive).
With `O=C(/C=C/c1ccccc1)c1ccc(O)cc1O` the inhibition was 96.2% (active).
In the case of `O=C(NS(=O)(=O)c1ccccc1F)c1ccc2c(c1)OCO2`, the inhibition is reported as 98.4% (active).
For `Cc1cc(Cl)ccc1NS(=O)(=O)c1ccc(F)c(F)c1F`, the inhibition was 23.8% (inactive).
For `CCCc1cc(NCc2cccnc2)n2ncc(-c3ccccc3)c2n1`, the inhibition was 13.7% (inactive).
In the case of `O=c1c(Cl)c(NCC2CCC2)cnn1-c1ccc(Cl)cc1`, the inhibition is reported as 58% (active).
With `CN=c1scc(-c2ccccc2)n1N=Cc1ccccc1Br` the inhibition was 6.14% (inactive).
In the case of `O=C1OCC(CO)(CO)N=C1NNc1ccc(I)cc1`, the inhibition is reported as 36.3% (inactive).
For `COCc1cc(C(=O)N2Cc3ccccc3N(C)CC2C)no1` (configuration not stated), the inhibition was -8.57% (inactive).
In the case of `CNC(=O)COc1ccc(Oc2ccc(C)cc2)cc1`, the inhibition is reported as 25.8% (inactive).
With `N[C@@H](C(=O)O)[C@@H](O)[C@H](O)[C@H](O)CO` the inhibition was -6.84% (inactive).
In the case of `COc1ccc(-n2nnc3c(SCc4cccc(F)c4)ncnc32)cc1`, the inhibition is reported as 88.2% (active).
With `CCCCCCCCCCCCCCCCCCN(C)C` the inhibition was 98.2% (active).
In the case of `Cc1ccc(-c2ccc(=O)n(Cc3ccccc3F)n2)cc1`, the inhibition is reported as 28.8% (inactive).
In the case of `Cn1ccc(C(=O)NCCc2ccc(OCc3ccccc3)cc2)cc1=O`, the inhibition is reported as 65.2% (active).
With `CC(C)(C)c1cc2nc(C(=O)O)cc(-c3cccc(C(F)(F)F)c3)n2n1` the inhibition was 43.3% (inactive).
With `CCCOc1ccc(C=C2SC(=S)NC2=O)cc1` the inhibition was 86.5% (active).
With `Cc1cc(=O)[nH]c(-n2nc(C)cc2NC(=O)COc2ccc(F)cc2)n1` the inhibition was 99.8% (active).
For `CCc1nc(Nc2cccc(C(F)(F)F)c2)c2ccc(Cl)cc2n1`, the inhibition was 88.9% (active).
In the case of `OCCC#Cc1ccc(CN2CCCC(Nc3ccccc3)C2)cc1` (configuration not stated), the inhibition is reported as 70.9% (active).
In the case of `Cn1ccc(C(=O)Nc2ccccc2N2CCc3sccc3C2)cc1=O`, the inhibition is reported as 63.6% (active).
With `COc1cccc(C2c3c(oc4cc(C)c(C)cc4c3=O)C(=O)N2c2nccs2)c1OC` (configuration not stated) the inhibition was -18.6% (inactive).
With `O=C(COc1ccc(Cl)cc1)N1CCC(c2nc(-c3ccc(Cl)cc3F)no2)CC1` the inhibition was 64.9% (active).
With `CN(CCC(O)c1ccccc1)C(=O)c1cc(COc2cccc3cnccc23)on1` (configuration not stated) the inhibition was 48.2% (inactive).
For `Cc1nc(CNS(=O)(=O)c2c(C)c(C)c(C)c(C)c2C)cs1`, the inhibition was 6.48% (inactive).
With `CNC(=O)c1ccc2n1CCN(C(=O)OCc1ccccc1)C2C` (configuration not stated) the inhibition was 16.2% (inactive).
With `Cc1cc(Br)cc(Cl)c1NC(=O)C1(C)CC1(Cl)Cl` (configuration not stated) the inhibition was -15.4% (inactive).
In the case of `CCc1nc2sc3c(NCCN(C)C)ncnc3c2c2c1CCCC2`, the inhibition is reported as 47.1% (inactive).
With `COc1cc(C)ccc1OCCCOc1ccc([N+](=O)[O-])cc1` the inhibition was 41.8% (inactive).
For `O=C(c1cnc2cc3c(cc2c1)OC1(CCCC1)O3)c1ccccc1O`, the inhibition was -7.11% (inactive).
With `CN(Cc1ccc(F)cc1)Cc1nc(Cc2ccccc2Cl)no1` the inhibition was 89.3% (active).
In the case of `Cc1cc(C)c(C#N)c(N2CCN(Cc3ccc(Cl)cc3)CC2)n1`, the inhibition is reported as 47.2% (inactive).
For `CC(NC(=O)C=Cc1cccs1)C1CC2CCC1C2` (configuration not stated), the inhibition was 36.7% (inactive).
For `C=CCNC(=O)CSc1nnc(-c2cccs2)o1`, the inhibition was 99.4% (active).
With `Nc1ccc2oc(-c3cc(F)c(F)cc3Cl)nc2c1` the inhibition was -28% (inactive).
In the case of `NC(=O)C1CCN(C(=O)CCc2ccsc2)CC1`, the inhibition is reported as 90.9% (active).
For `O=C(C=Cc1cccs1)NC1CCCCCC1`, the inhibition was 61.3% (active).
In the case of `Cc1oc(C)c(C(=O)NC(C)Cc2ccc(Cl)cc2)c1C` (configuration not stated), the inhibition is reported as 42.4% (inactive).
In the case of `Cc1ccc(-n2ncc3c(C4CC4)nn(C)c(=O)c32)cc1C`, the inhibition is reported as 47.4% (inactive).
With `Cc1nc2cc(OCc3cc(C(=O)N4CCN(C)C(c5ccccc5)C4)no3)ccc2s1` (configuration not stated) the inhibition was 10.6% (inactive).
With `N[C@@H](CCCCNC(=O)c1cccnc1)C(=O)NNc1ccc(Cl)cc1` the inhibition was 95.5% (active).
In the case of `O=c1ccn(CCOc2cc(Cl)cc(Cl)c2)c(Cl)c1`, the inhibition is reported as 53.2% (active).
For `O=[N+]([O-])c1cnc(Nc2ccc(O)cc2)c([N+](=O)[O-])c1`, the inhibition was “inactive”.
With `CCN1CCN(c2cc3c(cc2F)c(=O)c(C(=O)O)cn3C2CC2)CC1` the inhibition was 99.3% (active).
In the case of `COc1ccc(Nc2ccc3c(C4CC4)noc3n2)cc1`, the inhibition is reported as 85.2% (active).
For `O=c1cc(O)c2sc3nc(C4CC4)cc(C(F)(F)F)c3c2[nH]1`, the inhibition was 38.2% (inactive).
For `Oc1ccccc1C1CC(c2ccc3c(c2)OCO3)=NC(c2cccc(F)c2)N1` (configuration not stated), the inhibition was -19.4% (inactive).
For `CCC1CCc2c(sc3nc[nH]c(=O)c23)C1` (configuration not stated), the inhibition was 51.2% (active).
For `CCn1c(SCC(=O)c2cc(C)ccc2C)nnc1-c1ccco1`, the inhibition was 52.6% (active).
With `CSC(Nc1ccc(Br)cc1)=C(C#N)C#N` the inhibition was 101% (active).
In the case of `CSc1nc2c(c(-c3ccc(O)cc3)c1C#N)CCC2`, the inhibition is reported as 48.4% (inactive).
In the case of `Clc1ccc(NN=C2CCN(Cc3ccccc3)CC2)cc1`, the inhibition is reported as 94.7% (active).
With `CCCC(C)Nc1ncnc2sc3c(c12)CCC(C)C3` (configuration not stated) the inhibition was 84.8% (active).
With `Cc1ccc(C(=O)NC(C)C23CC4CC(CC(C4)C2)C3)s1` (configuration not stated) the inhibition was 93.3% (active).
For `O=C1C(=Cc2ccc(N3CCCCC3)cc2)COc2ccccc21`, the inhibition was 53% (active).
With `O=C(NCc1cccc(-c2ncc(-c3ccc(F)cc3)[nH]2)c1)c1cccs1` the inhibition was 22.9% (inactive).
With `NC(=S)NN=Cc1ccc(Cl)cc1Cl` the inhibition was 86% (active).
With `NC(=O)C1CCN(c2ccc(S(=O)(=O)C(F)(F)F)cc2)C1` (configuration not stated) the inhibition was -74.6% (inactive).
In the case of `O=C(O)c1ccc(Oc2cccc(Br)c2)cc1`, the inhibition is reported as 91.5% (active).
In the case of `COc1ccc([C@@H](C)C(=O)c2ccc(O)cc2O)cc1`, the inhibition is reported as 64.6% (active).
In the case of `O=c1cc(C(F)(F)F)c2ccc(OS(=O)(=O)c3ccc(F)c(F)c3)cc2o1`, the inhibition is reported as 1.62% (inactive).
For `Cc1[nH]n(-c2ccccc2)c(=O)c1N=Nc1c(C)n(C)n(-c2ccccc2)c1=O`, the inhibition was 94.3% (active).
With `COc1ccc2c(c1)OCC(Cc1ccc(OC)c(OC(C)=O)c1)C2=O` (configuration not stated) the inhibition was 96.6% (active).
In the case of `COc1cccc(-n2cc(CN(C)Cc3cccc4nonc34)cn2)c1`, the inhibition is reported as 83.4% (active).
In the case of `CN=c1scc(-c2ccccc2)n1N=Cc1cccc(C(F)(F)F)c1`, the inhibition is reported as 1.23% (inactive).
In the case of `O=C(CCl)Nc1ncc(Cc2ccccc2Cl)s1`, the inhibition is reported as 92.7% (active).
With `N#CC(=C(O)CC12CC3CC(CC(C3)C1)C2)c1nc2ccccc2s1` the inhibition was 21.6% (inactive).
With `OC(c1cc(C(F)(F)F)nc2c(C(F)(F)F)cccc12)C1CCCCN1` (configuration not stated) the inhibition was 78.8% (active).
With `O=C(Cc1cc(-c2cc3ccccc3o2)on1)NCCCN1CCOCC1` the inhibition was 20.8% (inactive).
For `COCCNC(=O)Cc1cc(-c2cc3ccccc3o2)on1`, the inhibition was 34.7% (inactive).
With `Oc1c(N=Nc2ccc3c(c2)OCCO3)sc2ccccc12` the inhibition was 38.8% (inactive).

Source: PubChem BioAssay AID1259343 (VanderVen Lab, College of Veterinary Medicine, Cornell …, 2017)
